In ChEMBL document CHEMBL3988442, “University of Dundee, Small-Polar-MMV Screening Library” (2021) one finds Percent Effect data, which are given here for eight compounds.

For some of these results: Entries with a potency or affinity are not part of this list.

Set-up in all cases: scale not given: direction of the effect not stated beside the values
Test [1] concerns the target Protein translocase subunit SecA (Escherichia coli (strain K12)) (UniProt P10408). Briefly: Assay to Identify E. coli SecA ATPase Inhibitors. The class given is functional. As to conditions: 30 µM.
The target in test [2] is T1, Ubiquitin-activating enzyme e1, putative (Leishmania donovani (strain BPK282A1)) (UniProt E9BSI1).
T1 sequence (whole entry): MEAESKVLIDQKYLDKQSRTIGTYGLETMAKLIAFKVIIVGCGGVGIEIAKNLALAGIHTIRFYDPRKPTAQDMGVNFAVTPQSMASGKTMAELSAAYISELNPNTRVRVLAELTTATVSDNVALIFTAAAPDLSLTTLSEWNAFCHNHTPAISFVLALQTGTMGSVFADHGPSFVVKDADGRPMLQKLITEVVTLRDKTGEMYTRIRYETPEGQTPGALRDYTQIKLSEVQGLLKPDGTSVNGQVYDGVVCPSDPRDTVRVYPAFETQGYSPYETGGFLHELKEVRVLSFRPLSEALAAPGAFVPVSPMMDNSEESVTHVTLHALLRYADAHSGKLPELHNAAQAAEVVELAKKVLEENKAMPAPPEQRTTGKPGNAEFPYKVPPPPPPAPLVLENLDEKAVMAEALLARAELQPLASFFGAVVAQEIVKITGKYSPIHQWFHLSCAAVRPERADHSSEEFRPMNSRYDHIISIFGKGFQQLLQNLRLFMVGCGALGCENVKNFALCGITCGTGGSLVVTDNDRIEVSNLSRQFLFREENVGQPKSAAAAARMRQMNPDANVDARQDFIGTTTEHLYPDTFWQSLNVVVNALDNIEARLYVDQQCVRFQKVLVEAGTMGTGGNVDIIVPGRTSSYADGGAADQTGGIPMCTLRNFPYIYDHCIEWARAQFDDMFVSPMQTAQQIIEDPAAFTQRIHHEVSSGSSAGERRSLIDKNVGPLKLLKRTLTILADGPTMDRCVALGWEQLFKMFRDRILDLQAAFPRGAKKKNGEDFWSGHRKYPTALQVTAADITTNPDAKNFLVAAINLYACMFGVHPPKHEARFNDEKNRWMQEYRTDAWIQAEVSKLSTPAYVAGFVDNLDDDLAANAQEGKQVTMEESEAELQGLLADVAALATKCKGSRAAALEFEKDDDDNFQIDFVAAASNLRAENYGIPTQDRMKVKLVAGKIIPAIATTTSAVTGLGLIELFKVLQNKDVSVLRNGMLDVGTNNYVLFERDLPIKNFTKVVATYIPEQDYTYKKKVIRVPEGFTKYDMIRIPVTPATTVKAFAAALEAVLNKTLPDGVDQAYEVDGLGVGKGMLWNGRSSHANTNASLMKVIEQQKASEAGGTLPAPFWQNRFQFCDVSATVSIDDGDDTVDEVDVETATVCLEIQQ
Briefly: Leishmania donovani Ubiquitin Activating Enzyme (LdE1). Conditions: 30 µM. The test is classed as functional.

Test [3] deals with AMP-activated protein kinase, AMPK (Homo sapiens) (UniProt P54646+O43741+P54619+Q9UGJ0+Q9Y478+Q13131+Q9UGI9). Briefly: AMP-dependent Kinase enzyme assay. An in vitro enzyme assay that detects ADP turnover that is directly proportional to AMPK activity. This uses naive AMPK that is activated during the assay with MK-8722. The class given is functional. Conditions: 30 µM.
Test [4] addresses Sialic acid-binding Ig-like lectin 9 (Homo sapiens) (UniProt Q9Y336). Briefly: Hs-Siglec9 ALPHAscreen SOP 20170721. As to conditions: 10 µM.
The subject of the next test is Trypanosoma cruzi. Briefly: Trypanosoma cruzi phosphomannomutase and mannose-1-phosphate guanylyltransferase assay. The test is classed as functional. As to conditions: 10 µM.
The target in test [5] is T2, Arginase-2, mitochondrial (Homo sapiens) (UniProt P78540).
T2 sequence (whole entry): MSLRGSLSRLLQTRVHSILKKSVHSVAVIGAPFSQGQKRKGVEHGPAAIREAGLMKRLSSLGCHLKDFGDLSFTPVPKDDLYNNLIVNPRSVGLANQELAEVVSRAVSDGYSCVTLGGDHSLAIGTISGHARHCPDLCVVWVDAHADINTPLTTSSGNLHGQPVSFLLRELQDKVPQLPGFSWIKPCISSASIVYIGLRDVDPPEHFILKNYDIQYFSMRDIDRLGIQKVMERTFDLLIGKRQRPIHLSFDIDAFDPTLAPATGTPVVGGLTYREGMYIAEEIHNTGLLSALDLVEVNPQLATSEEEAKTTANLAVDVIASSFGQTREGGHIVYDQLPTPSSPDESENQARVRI
Briefly: in vitro enzyme assay to detect the production of urea directly proportional to the activity of Arginase II. Also: in the data most compounds retested in dose-response had high values. The test is classed as functional. As to conditions: 33.3 µM.

Test [6] has as its target T3, Proteasome subunit beta (Trypanosoma cruzi) (UniProt O96673).
T3 sequence (whole entry): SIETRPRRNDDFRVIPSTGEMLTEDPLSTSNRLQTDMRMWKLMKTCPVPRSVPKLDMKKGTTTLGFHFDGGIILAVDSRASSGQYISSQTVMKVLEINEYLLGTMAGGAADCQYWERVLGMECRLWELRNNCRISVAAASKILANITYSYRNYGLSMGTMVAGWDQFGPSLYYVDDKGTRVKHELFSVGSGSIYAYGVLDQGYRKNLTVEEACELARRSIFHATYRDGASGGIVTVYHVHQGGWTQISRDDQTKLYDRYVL
Briefly: Trypanosoma cruzi proteasome chymotrypsin-like activity (TcProtChymo) assay. Also: in the data most compounds retested in dose-response had high values. The test is classed as functional. Conditions: 9.37 µM.

The species entered for a further test is Homo sapiens. Briefly: To identify inhibition of the IFN signalling (Jak-Stat) pathway via expression of an eGFP reporter gene under the control of an IFN-stimulated response element (ISRE) containing MxA promoter. Conditions: 30 µM. The class given is functional.
For test [7], the target named is T4, Tyrosyl-tRNA synthetase, putative (Trypanosoma cruzi (strain CL Brener)) (UniProt Q4DSP6).
T4 sequence (whole entry): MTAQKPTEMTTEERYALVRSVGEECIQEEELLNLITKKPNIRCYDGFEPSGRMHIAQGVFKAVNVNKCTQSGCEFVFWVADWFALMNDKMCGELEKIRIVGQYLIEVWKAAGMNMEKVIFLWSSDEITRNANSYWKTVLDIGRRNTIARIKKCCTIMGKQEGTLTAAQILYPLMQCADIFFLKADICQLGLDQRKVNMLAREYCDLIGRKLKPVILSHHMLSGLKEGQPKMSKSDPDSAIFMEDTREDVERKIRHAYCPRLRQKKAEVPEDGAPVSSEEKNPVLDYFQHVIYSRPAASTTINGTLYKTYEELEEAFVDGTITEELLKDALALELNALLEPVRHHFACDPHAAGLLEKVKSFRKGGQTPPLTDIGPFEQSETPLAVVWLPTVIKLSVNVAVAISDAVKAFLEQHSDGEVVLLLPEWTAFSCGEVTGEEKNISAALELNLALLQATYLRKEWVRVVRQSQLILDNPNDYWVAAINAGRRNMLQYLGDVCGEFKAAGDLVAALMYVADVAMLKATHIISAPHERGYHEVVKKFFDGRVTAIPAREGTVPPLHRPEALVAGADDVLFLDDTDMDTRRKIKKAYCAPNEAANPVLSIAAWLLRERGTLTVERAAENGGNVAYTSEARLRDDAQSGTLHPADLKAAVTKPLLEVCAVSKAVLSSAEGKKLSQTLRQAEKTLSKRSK
As to the kind of experiment: Trypanosoma cruzi tyrosyl tRNA synthetase (TcYRS) _High Tyrosine SOP. Also: in the data most compounds retested in dose-response had high values. The class given is functional. As to conditions: 30 µM.

In test [8] the target is T4, Tyrosyl-tRNA synthetase, putative (Trypanosoma cruzi (strain CL Brener)). Briefly: Trypanosoma cruzi tyrosyl tRNA synthetase (TcYRS) SOP. Conditions: 30 µM. The test is classed as functional.
Test [9] deals with Chromo domain-containing protein 1 (Saccharomyces cerevisiae (strain ATCC 204508 / S288c) (Baker's yeast)) (UniProt P32657). Briefly: ScCHD-1 Enzyme Inhibition Assay. Also: in the data most compounds retested in dose-response had high values. The class given is functional. Conditions: 30 µM.
Sequence of Chromo domain-containing protein 1 (Saccharomyces cerevisiae (strain ATCC 204508 / S288c) (Baker's yeast)) (P32657 whole entry, the tested form may be a part): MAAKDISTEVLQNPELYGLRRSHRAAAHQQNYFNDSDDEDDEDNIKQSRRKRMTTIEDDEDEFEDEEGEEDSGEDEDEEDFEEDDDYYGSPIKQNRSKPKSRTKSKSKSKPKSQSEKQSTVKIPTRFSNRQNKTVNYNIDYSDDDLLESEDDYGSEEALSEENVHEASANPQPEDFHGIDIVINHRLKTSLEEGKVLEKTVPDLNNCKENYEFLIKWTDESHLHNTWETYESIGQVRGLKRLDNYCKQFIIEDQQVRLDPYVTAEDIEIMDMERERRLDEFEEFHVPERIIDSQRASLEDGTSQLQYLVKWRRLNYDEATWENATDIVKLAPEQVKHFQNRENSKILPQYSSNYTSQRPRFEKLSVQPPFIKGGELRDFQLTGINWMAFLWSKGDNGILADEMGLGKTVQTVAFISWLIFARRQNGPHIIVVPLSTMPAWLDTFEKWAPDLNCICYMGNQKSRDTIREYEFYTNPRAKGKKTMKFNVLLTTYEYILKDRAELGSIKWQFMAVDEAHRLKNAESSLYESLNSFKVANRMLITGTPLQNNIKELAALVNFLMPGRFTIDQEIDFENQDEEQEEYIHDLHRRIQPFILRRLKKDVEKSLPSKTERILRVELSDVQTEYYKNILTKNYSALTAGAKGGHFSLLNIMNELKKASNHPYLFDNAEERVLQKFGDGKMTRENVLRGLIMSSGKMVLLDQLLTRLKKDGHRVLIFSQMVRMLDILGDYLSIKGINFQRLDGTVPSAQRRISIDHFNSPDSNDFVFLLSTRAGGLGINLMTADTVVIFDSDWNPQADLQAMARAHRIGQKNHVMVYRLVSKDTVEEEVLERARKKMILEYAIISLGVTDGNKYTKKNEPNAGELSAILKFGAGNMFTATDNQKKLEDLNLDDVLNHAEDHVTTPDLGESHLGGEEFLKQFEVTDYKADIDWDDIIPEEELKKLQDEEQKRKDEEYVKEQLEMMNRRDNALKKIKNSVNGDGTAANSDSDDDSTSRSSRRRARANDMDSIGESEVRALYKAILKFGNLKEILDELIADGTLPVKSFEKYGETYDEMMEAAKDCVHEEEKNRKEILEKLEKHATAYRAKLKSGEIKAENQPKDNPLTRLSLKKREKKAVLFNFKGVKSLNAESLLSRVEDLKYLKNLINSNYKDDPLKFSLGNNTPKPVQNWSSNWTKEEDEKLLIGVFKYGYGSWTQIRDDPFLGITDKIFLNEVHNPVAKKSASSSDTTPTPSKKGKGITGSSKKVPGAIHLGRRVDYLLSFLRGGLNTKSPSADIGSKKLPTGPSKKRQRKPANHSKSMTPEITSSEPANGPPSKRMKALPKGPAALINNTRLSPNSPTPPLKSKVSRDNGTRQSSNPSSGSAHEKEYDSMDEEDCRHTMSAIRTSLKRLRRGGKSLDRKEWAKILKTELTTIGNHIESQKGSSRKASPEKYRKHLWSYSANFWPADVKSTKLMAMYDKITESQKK

Sequence of Protein translocase subunit SecA (Escherichia coli (strain K12)) (P10408 whole entry): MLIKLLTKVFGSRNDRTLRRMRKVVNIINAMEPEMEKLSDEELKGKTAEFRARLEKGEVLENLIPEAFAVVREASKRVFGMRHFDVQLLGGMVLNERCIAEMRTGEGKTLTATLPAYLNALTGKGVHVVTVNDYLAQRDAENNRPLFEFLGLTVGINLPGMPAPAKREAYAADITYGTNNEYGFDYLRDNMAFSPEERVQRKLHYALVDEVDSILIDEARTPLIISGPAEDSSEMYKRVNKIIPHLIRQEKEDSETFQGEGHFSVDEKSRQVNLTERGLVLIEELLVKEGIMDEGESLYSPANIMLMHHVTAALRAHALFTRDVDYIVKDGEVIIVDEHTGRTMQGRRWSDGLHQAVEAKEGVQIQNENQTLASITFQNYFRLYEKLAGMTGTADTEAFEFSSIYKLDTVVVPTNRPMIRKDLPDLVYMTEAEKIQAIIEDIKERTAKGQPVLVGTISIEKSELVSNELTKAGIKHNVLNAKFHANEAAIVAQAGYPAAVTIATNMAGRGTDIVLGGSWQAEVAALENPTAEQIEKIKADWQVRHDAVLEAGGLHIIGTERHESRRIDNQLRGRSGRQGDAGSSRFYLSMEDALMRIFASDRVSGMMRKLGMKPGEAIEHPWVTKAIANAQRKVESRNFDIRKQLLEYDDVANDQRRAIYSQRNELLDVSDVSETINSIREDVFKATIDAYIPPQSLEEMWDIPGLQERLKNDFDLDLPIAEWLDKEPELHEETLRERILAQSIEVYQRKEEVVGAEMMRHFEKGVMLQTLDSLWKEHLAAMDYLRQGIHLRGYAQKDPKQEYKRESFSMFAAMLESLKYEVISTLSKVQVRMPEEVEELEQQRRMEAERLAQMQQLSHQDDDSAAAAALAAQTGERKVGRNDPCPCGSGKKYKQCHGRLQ
Sequence of Sialic acid-binding Ig-like lectin 9 (Homo sapiens) (Q9Y336 whole entry): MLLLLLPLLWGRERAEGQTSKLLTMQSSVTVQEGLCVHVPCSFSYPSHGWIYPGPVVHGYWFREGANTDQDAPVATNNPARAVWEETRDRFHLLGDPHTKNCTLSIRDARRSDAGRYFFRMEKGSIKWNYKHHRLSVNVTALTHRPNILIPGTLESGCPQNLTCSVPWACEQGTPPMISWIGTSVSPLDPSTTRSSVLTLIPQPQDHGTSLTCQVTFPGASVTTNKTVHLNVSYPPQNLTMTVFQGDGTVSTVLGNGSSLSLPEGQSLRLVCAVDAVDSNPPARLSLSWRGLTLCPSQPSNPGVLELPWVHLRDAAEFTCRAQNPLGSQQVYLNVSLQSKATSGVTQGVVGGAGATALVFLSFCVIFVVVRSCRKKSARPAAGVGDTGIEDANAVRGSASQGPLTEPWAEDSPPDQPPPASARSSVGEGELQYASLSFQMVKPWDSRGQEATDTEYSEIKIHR

For `c1cnnc(NCC2CN(Cc3cccc4c3OCCO4)CCO2)c1` (stereo not drawn), the Percent Effect in test [1] was -3.5%; in [2], 5.2%; in [3], 2.26%; in test [4] it was 4.61%; with Trypanosoma cruzi, 9.55%; in test [5], -2.13%. In addition, the Percent Effect in test [6] is 1.18%; in the test filed under Homo sapiens it was 18.6%; in test [7] it was 10.7%; in test [8] it was 24.4%; in [9], -7.39%.
Regarding `CC(C)c1nnc2n1CCN(C(=O)c1ccc(-n3cnnc3)cc1)C2`, the Percent Effect in [1] was -9.19%; in test [2] it was -10.4%; in [3] it was -7.99%; in test [4], -9.83%; in the test on Trypanosoma cruzi, 8.13%; in [5] it was -7.79%. For the same compound, the Percent Effect in [6] was 13.5%; in the test listed under Homo sapiens it was 0.957%; in test [7], 5.71%; in test [8] it was 18.8%; in test [9], -23.7%.
In the case of `CNc1nc2c(c(C(=O)N3CCCC3)n1)CN(Cc1nccn1C)CC2`, the Percent Effect in test [1] is -4.21%; in [2] it was 16.4%; in test [3] it was -8.14%; in test [4] it was 7.16%; with Trypanosoma cruzi, 2.38%; in [5], -2.79%. The Percent Effect in test [6] was 19.4%; in the test filed under Homo sapiens it was 8.05%; in [7], 7.29%; in test [8] it was 8.64%; in test [9], -2.56%.
Consider `COc1ccc(NC(=O)C(c2cccc(F)c2)N2CCOCC2)cc1` (stereo not drawn), for which the Percent Effect was -1.48% in test [1]; 0% in [2]; 4.04% in test [3]; 2.98% in test [4]; -5.75% in the test with Trypanosoma cruzi; 3.55% in [5]. Also, the Percent Effect in [6] was 13.5%; in the test listed under Homo sapiens it was 0.224%; in test [7] it was 6.38%; in test [8], 10.4%; in [9] it was -3.15%.
Take `CCS(=O)(=O)c1ccccc1N1CCC(NC(=O)c2ccc[nH]2)CC1`: the Percent Effect in test [1] is -4.07%; in test [2] it was 8.11%; in [3], 1.8%; in test [4], 7.6%; in the test with Trypanosoma cruzi, 6.78%; in test [5], -7.95%. The Percent Effect in test [6] was 2.15%; in the test listed under Homo sapiens, 13%; in [7] it was 8.91%; in test [8] it was 18.3%; in test [9] it was -1.36%.
As to `CC(C)c1ccsc1C(=O)N1CCCN(Cc2cscn2)CC1`, the Percent Effect is -1.52% in test [1]; 2.6% in test [2]; -0.162% in [3]; -7.44% in test [4]; 0.686% with Trypanosoma cruzi; -2.32% in test [5]. Besides, the Percent Effect is 19.8% in test [6]; 21.5% in the test filed under Homo sapiens; 18.1% in [7]; 32.9% in test [8]; -19.8% in test [9].
In the case of `CCc1nnc2n1CCN(C(=O)c1csc(-c3cnn(C)c3)n1)C2`, the Percent Effect is -4.14% in test [1]; 12.5% in [2]; -3.73% in test [3]; 15.8% in test [4]; 4.96% in the test on Trypanosoma cruzi; 8.39% in test [5]. Moreover, the Percent Effect in [6] is 15.1%; in the test filed under Homo sapiens, 0.753%; in test [7], 3.16%; in [8], 7.69%; in test [9] it was -5.68%.
As for `c1cnc(-c2cnc(N3CCSCC3)nc2C2CCCO2)cn1` (stereo not drawn), the Percent Effect in [1] was -4.61%; in [2], 6.76%; in test [3], 9.87%; in test [4], 3.27%; in the test on Trypanosoma cruzi it was -5.53%; in test [5] it was -1.16%. Moreover, the Percent Effect in test [6] was 9.98%; in the test listed under Homo sapiens it was 10.7%; in [7], 1.07%; in [8], 6.49%; in [9], -13.3%.
